# Results as given in PubChem BioAssay (NCATS).
# Results filed as inconclusive are left out. A call without a number means that no potency is given here. Active and inactive are the calls of the source. Calls follow the shape of the dose curve; as a rule, active = well fitted inhibition curve with a large enough effect; inconclusive = small, poorly fitted or top-dose-only effect; inactive = flat fitted curve, though single readings scatter.
# Tested on: PC49
# Assay: qHTS profiling for inhibitors of Plasmodium falciparum proliferation (AID 504749); also: nearly all actives have a fitted effect of over 60% in size
# Conditions: P. falciparum in erythrocytes, SYBR Green DNA, 72 h; series mostly up to 28.7 µM
# In short: (§1)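 Each compound contacts P. falciparum-infected red blood cells for 72 h at 37 C; lysis buffer (Tris, EDTA, saponin, Triton X, SYBR Green I) is added and fluorescence measured next morning; values normalized to controls.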
# Potency is read from the fitted curve at half-maximal effect.
row,Compound,Potency
1,NC(=O)N1c2ccccc2CC(=O)c2ccccc21,inactive
2,Nc1nc(N)nc(-c2cc(Cl)ccc2Cl)n1,inactive
3,CCCN[C@H]1CCc2nc(N)sc2C1,inactive
4,CN(CCOc1ccc(CC2SC(=O)NC2=O)cc1)c1ccccn1 (stereo not drawn),inactive
5,CCCc1cc(C(N)=S)ccn1,inactive
6,C[C@]12C=CC(=O)C=C1CC[C@@H]1[C@@H]2C(=O)C[C@@]2(C)[C@H]1CC[C@]2(O)C(=O)CO,inactive
7,Nc1[nH]c(=O)ncc1F,inactive
8,CC(C)(Sc1cc(C(C)(C)C)c(O)c(C(C)(C)C)c1)Sc1cc(C(C)(C)C)c(O)c(C(C)(C)C)c1,inactive
9,N=C(N)c1ccc(OCCCCCOc2ccc(C(=N)N)cc2)cc1,708 nM (active)

# Tested on: SC27B
# Assay: as above
# Conditions: P. falciparum in erythrocytes, SYBR Green DNA, 72 h; series mostly up to 28.7 µM
# In short: as §1
row,Compound,Potency
1,Cn1nnc2c(C(N)=O)ncn2c1=O,inactive
2,N[C@@H](C(=O)N[C@@H]1C(=O)N2C(C(=O)O)=C(Cl)CS[C@H]12)c1ccccc1,inactive
3,O=P(O)(O)C(O)(Cc1cccnc1)P(=O)(O)O,inactive
4,NCCCC(O)(P(=O)(O)O)P(=O)(O)O,inactive
5,CC(C)(C#N)c1cc(Cn2cncn2)cc(C(C)(C)C#N)c1,inactive
6,Cc1ccnc2c1NC(=O)c1cccnc1N2C1CC1,inactive
7,O=C(O)c1cc(=O)[nH]c(=O)[nH]1,inactive
8,Cc1ncc([N+](=O)[O-])n1CCO,inactive
9,CCN(C)C(=O)Oc1cccc([C@H](C)N(C)C)c1,inactive
10,COc1cc(NCc2ccc3nc(N)nc(N)c3c2C)cc(OC)c1OC,2240 nM (active)
11,COc1cc([C@@H]2c3cc4c(cc3[C@H](O)[C@H]3COC(=O)[C@H]23)OCO4)cc(OC)c1OC,4470 nM (active)
12,C1CCC(C(CC2CCCCN2)C2CCCCC2)CC1 (stereo not drawn),7940 nM (active)
13,COc1ccc2cc3[n+](cc2c1OC)CCc1cc2c(cc1-3)OCO2,1260 nM (active)
14,CCn1cc(C(=O)O)c(=O)c2cc(F)c(N3CCNCC3)nc21,inactive
15,CCOCC(O)COc1ccc(NC(=O)CC[S+](C)C)cc1 (stereo not drawn),inactive
16,COC(=O)Nc1nc2ccc(Sc3ccccc3)cc2[nH]1,inactive
17,CC(C)Cn1cnc2c(N)nc3ccccc3c21,inactive
18,O=S(=O)(O)CCS,inactive
19,CN(C)c1ccc(C(=C2C=CC(=[N+](C)C)C=C2)c2ccc(N(C)C)cc2)cc1,501 nM (active)
20,CN1CCN(c2c(F)cc3c(=O)c(C(=O)O)cn(CCF)c3c2F)CC1,inactive
21,NC(=O)N1c2ccccc2CC(=O)c2ccccc21,inactive
22,Nc1nc(N)nc(-c2cc(Cl)ccc2Cl)n1,inactive
23,CCCN[C@H]1CCc2nc(N)sc2C1,inactive
24,CN(CCOc1ccc(CC2SC(=O)NC2=O)cc1)c1ccccn1 (stereo not drawn),inactive
25,CCCc1cc(C(N)=S)ccn1,inactive
26,C[C@]12C=CC(=O)C=C1CC[C@@H]1[C@@H]2C(=O)C[C@@]2(C)[C@H]1CC[C@]2(O)C(=O)CO,inactive
27,Nc1[nH]c(=O)ncc1F,inactive
28,CC(C)(Sc1cc(C(C)(C)C)c(O)c(C(C)(C)C)c1)Sc1cc(C(C)(C)C)c(O)c(C(C)(C)C)c1,inactive
29,N=C(N)c1ccc(OCCCCCOc2ccc(C(=N)N)cc2)cc1,1120 nM (active)
